From PubChem
KB-V1 MDR tox – qHTS assay for MDR1-selective chemotherapeutics: Primary screen using the drug-selected MDR subline cells KB-V1 | KB-V1 MDR cells viability, CellTiter-Glo, 72 h | hit rate 3.4% among 400,000 | Potency, µM (highest dose often 46.1 µM), hits mostly cytotoxic; also: nearly all actives have a fitted effect of over 60% in size
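Luminescent ATP read-out (CellTiter-Glo, 10 min) measures survival of drug-selected KB-V1 MDR cells after 72 h, 37 degrees C compound exposure. Medium: phenol-red-free DMEM, 10% FBS. Values from fitted concentration-response curves.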
KB-3-1 cytotox – qHTS assay for MDR1-selective chemotherapeutics: Primary screen using the parental adenocarcinoma cell KB-3-1; KB-3-1 viability, CellTiter-Glo ATP luminescence, 72 h; Potency, µM (highest dose often 46.1 µM), usual class: cytotoxic; hit rate 1.4% among 400,000; also: nearly all actives have a fitted effect of over 60% in size
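72 h, 37 °C compound treatment of KB-3-1 parental cells; CellTiter-Glo added, 10 min, luminescence read. Data corrected against DMSO-only plates and normalized before curve fitting.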
HT1080 IDH1KD tx – qHTS for induction of synthetic lethality in tumor cells producing 2HG: qHTS for the HT-1080-IDH1KD cell line; HT-1080 IDH1 knockdown viability, ATP luminescence, 48 h; Potency, µM (highest dose often 46.1 µM), usual class: cytotoxic; hit rate 2% among 360,000; AID 686971, 2013
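CellTiter-Glo luminescence after 48 h compound exposure at 37 degrees C of IDH1-knockdown HT-1080 cells in 5% FBS RPMI. %Activity scaled between DMSO wells and cell-free media wells, with curves fitted and assigned curve classes.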
TDP1 cell CPT – qHTS for Inhibitors of human tyrosyl-DNA phosphodiesterase 1 (TDP1): qHTS in cells in presence of CPT | chicken DT40 Tdp1-/-;hTDP1 cells + 20 nM CPT, ATP luminescence, 48 h | Potency, µM (titrated, usually from 46.2 µM), most hits filed as inhibitors | hit rate 12% among 420,000; also: nearly all actives have a fitted effect of over 55% in size
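Chicken DT40 Tdp1-/- cells complemented with human TDP1, 400 cells/well, exposed to compounds plus 20 nM camptothecin for at least 48 h at 37 C; viability read as ATP content by CellTiter-Glo luminescence.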
HT1080-NT tox – qHTS for induction of synthetic lethality in tumor cells producing 2HG: qHTS for the HT-1080-NT fibrosarcoma cell line; HT-1080-NT fibrosarcoma viability, CellTiter-Glo ATP luminescence, 48 h; Potency, µM (titrated, usually from 46.1 µM), usual class: cytotoxic; hit rate 1.6% among 360,000;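 also: NT is the 2HG producing partner of a matched IDH1 knockdown line; nearly all actives have a fitted effect of over 55% in size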
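Toxicity toward the 2HG-producing NT line was scored as %Activity, normalised to DMSO and no-cell wells, from CellTiter-Glo luminescence after 48 hours' treatment.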
DT40 TDP1 no CPT – qHTS for Inhibitors of human tyrosyl-DNA phosphodiesterase 1 (TDP1): qHTS in cells in absence of CPT; DT40 Tdp1-/- hTDP1 cells, no CPT, ATP luminescence, 48 h; Potency, µM (series often up to 46.2 µM), actives largely listed as inhibitors; hit rate 15% among 420,000; AID 686978, 2013; also: nearly all actives have a fitted effect of over 55% in size
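Chicken DT40 Tdp1-/- cells stably complemented with human TDP1 were seeded at 400 cells/well with DMSO in place of 20 nM camptothecin. After compound pinning, cells grew at least 48 hr at 37 °C; viability read by CellTiter-Glo luminescence.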
Large screens that a line does not name were inactive. Only some compounds are listed: those with a hit (about 19% of all), similar ones and a draw of the others. Calls follow the shape of the dose curve; as a rule, active = well fitted curve in the direction sought with a large enough effect; inconclusive = small, poorly fitted or top-dose-only effect, or another doubt; inactive = no such curve, though single readings can be large; an effect the other way counts as inactive or inconclusive.

CCN1C(=O)N[C@@H](c2cccs2)C(C(C)=O)=C1C	none
COc1ccccc1CNc1ncnc2nc[nH]c12	KB-3-1 cytotox inconclusive, TDP1 cell CPT inconclusive, DT40 TDP1 no CPT inconclusive
COCCC(=O)N1CCC(n2nccc2NC(=O)CCc2ccccc2)CC1	none
Cc1cc2[nH]c(=S)[nH]c2cc1C	KB-3-1 cytotox inconclusive
O=[N+]([O-])c1cc(-c2ccc(/C=N\n3cnnc3)o2)cc([N+](=O)[O-])c1	none
O=C(CCN1C(=O)/C(=C/c2ccccc2F)SC1=S)N[C@@H](CO)Cc1ccccc1	KB-3-1 cytotox inconclusive, HT1080 IDH1KD tx inconclusive, TDP1 cell CPT inconclusive, DT40 TDP1 no CPT 16µM
COc1ccc(Cl)cc1Nc1ncnc2c1nc1n2CCCC1	TDP1 cell CPT 12µM, DT40 TDP1 no CPT 16µM (no result: KB-V1 MDR tox, KB-3-1 cytotox, HT1080 IDH1KD tx, HT1080-NT tox)
O=C(CCN1CCN(c2ccccn2)CC1)Nc1ccc(F)cc1	none
COc1ccc(S(=O)(=O)NN=C2CCCC2)cc1	none
CC(=O)Nc1cccc(/C(C)=N/NC(=O)c2ccc(NS(=O)(=O)c3cccs3)cc2)c1	none
Cc1ccccc1-c1nc(S(=O)(=O)c2ccccc2)c(N2CCCC2)o1	TDP1 cell CPT inconclusive, DT40 TDP1 no CPT inconclusive
O=C(CSC1=NS(=O)(=O)c2cc(F)ccc2N1)NCCc1ccccc1	none
CC(C)c1ccc(/C=C2\SC(=S)N(CCC(=O)NCCCn3ccnc3)C2=O)cc1	TDP1 cell CPT inconclusive, HT1080-NT tox inconclusive, DT40 TDP1 no CPT inconclusive
O=C(NCCC1=CCCCC1)C1COc2ccccc2O1 (stereo unspecified)	TDP1 cell CPT inconclusive, DT40 TDP1 no CPT inconclusive
COc1ccc2[nH]c(=O)c(CN(C3CCCCC3)C(c3nnnn3Cc3ccco3)C(C)C)cc2c1 (stereo unspecified)	KB-V1 MDR tox 11.6µM, KB-3-1 cytotox inconclusive, TDP1 cell CPT 11.6µM, DT40 TDP1 no CPT inconclusive
CC1=C(C(=O)OCc2ccccc2)C(/C=C/c2ccccc2)NC(=S)N1 (stereo unspecified)	KB-V1 MDR tox inconclusive, HT1080 IDH1KD tx inconclusive, TDP1 cell CPT 16µM, DT40 TDP1 no CPT 29µM
CCc1cccc(C)c1NC(=O)CN1C(=O)C2(SCC(=O)N2c2cc(C)cc(C)c2)c2ccccc21 (stereo unspecified)	TDP1 cell CPT 18µM, DT40 TDP1 no CPT 16µM (no result: HT1080 IDH1KD tx, HT1080-NT tox)
CC(CCc1ccc(O)cc1)NCc1ccc(Br)cc1 (stereo unspecified)	HT1080 IDH1KD tx inconclusive, TDP1 cell CPT 11.6µM, HT1080-NT tox inconclusive, DT40 TDP1 no CPT 16.4µM
O=C(NC(=S)NNC(=O)c1cccs1)c1ccccc1	KB-3-1 cytotox inconclusive, HT1080 IDH1KD tx inconclusive, TDP1 cell CPT inconclusive, HT1080-NT tox inconclusive, DT40 TDP1 no CPT 14.6µM
CCOC(=O)c1cccc(Nc2nc(-c3cccnc3)nc3ccccc23)c1	KB-V1 MDR tox inconclusive, KB-3-1 cytotox inconclusive, HT1080 IDH1KD tx inconclusive, TDP1 cell CPT 23.1µM, HT1080-NT tox 20.6µM, DT40 TDP1 no CPT 10.3µM
CC(C)C(OC(=O)CN1C(=O)COc2ccccc21)C(=O)NC1CCCC1 (stereo unspecified)	KB-V1 MDR tox 6.51µM
Cc1ccc(S(=O)(=O)N2CCOCC2)cc1C(=O)OCC(=O)NC1CCCC(C)C1C (stereo unspecified)	KB-V1 MDR tox inconclusive, KB-3-1 cytotox inconclusive, TDP1 cell CPT 15µM, DT40 TDP1 no CPT 4.6µM
Cc1cc(C)c2nc(/N=C(\N)NC(=O)Nc3ccccc3)nc(C)c2c1	KB-V1 MDR tox inconclusive, TDP1 cell CPT 23µM, DT40 TDP1 no CPT 18µM
Cc1ccc(-n2nnc3c(SCC(=O)NCC4CCCO4)ncnc32)cc1 (stereo unspecified)	TDP1 cell CPT 20.6µM, DT40 TDP1 no CPT 11.6µM
COc1ccc(-c2nnc3sc(-c4ccccc4OC)nn23)cc1	DT40 TDP1 no CPT inconclusive
CN(C)c1ccc(-c2nn3c(C4CCCCC4)nnc3s2)cc1	TDP1 cell CPT 16µM, DT40 TDP1 no CPT 23µM
C/C(=N/NC(=O)CNc1ccc(C)cc1)c1ccc(Br)s1	TDP1 cell CPT 18µM, DT40 TDP1 no CPT 18µM
